Read-out in assay [1]: UDP glucuronosyltransferase (UGT1A1), UGT1A1 (gene 54658)
Briefly: LTEA_HepaRG_UGT1A1: Life Technologies and Expression Analysis (LTEA) Assay for UDP glucuronosyltransferase (UGT1A1) using HepaRG (AID 2283538; active means hit-call score of the fitted dose curve at least 0.9, where 1 is the maximum; inactive means score below 0.9). Conditions: mRNA level, 48 h; actives raise or lower the signal. The procedure, abridged: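 Readout is UGT1A1 transcript level by qRT-PCR, normalized to three housekeeping genes, after 48 h chemical treatment of HepaRG cells. Concentrations ran from 100 uM down in half-log steps with 0.5% DMSO, and gain or loss relative to DMSO was fitted.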

Read-out in assay [2]: UDP glucuronosyltransferase (UGT1A6), UGT1A6 (gene 54578)
Briefly: LTEA_HepaRG_UGT1A6: Life Technologies and Expression Analysis (LTEA) Assay for UDP glucuronosyltransferase (UGT1A6) using HepaRG (AID 2283539; active means hit-call score of the fitted dose curve at least 0.9, where 1 is the maximum; inactive means score below 0.9). Conditions: mRNA level, 48 h; actives raise or lower the signal. The procedure, abridged:
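Endpoint is UGT1A6 transcript induction or loss in a human liver cell line, quantified by TaqMan qRT-PCR 48 h after dosing. Concentrations ran from 100 uM downward in half-log steps in 0.5% DMSO; activity was fitted in both directions versus vehicle.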

Read-out in assay [3]: X-box binding protein 1 (XBP1), XBP1 (gene 7494)
Briefly: LTEA_HepaRG_XBP1: Life Technologies and Expression Analysis (LTEA) Assay for X-box binding protein 1 (XBP1) using HepaRG (AID 2283540; active means hit-call score of the fitted dose curve at least 0.9, where 1 is the maximum; inactive means score below 0.9). Conditions: mRNA level, 48 h; actives raise or lower the signal. The procedure, abridged:
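Human HepaRG monolayers receive test chemical for 48 h across an eight-point half-log series starting at 100 uM. XBP1 mRNA gain or loss is scored against DMSO by qRT-PCR.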

A short description of assay [4]: LTEA_HepaRG_LDH_cytotoxicity: Cytotoxicity Assessment in the Life Technologies and Expression Analysis (LTEA) Assay (AID 2283563).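 On AC50: LDH activity released into spent culture medium as a marker of cell death.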 The procedure, abridged: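 Human HepaRG hepatic cells are treated with test chemicals for 48 h at up to 100 uM in 0.5% DMSO. Cytotoxicity is scored from medium LDH against the vehicle control.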
Assay [5] in a line: ATG_XTT_Cytotoxicity: Cytotoxicity Assessment in the Attagene TRANS-FACTORIAL HepG2 Assay (AID 2283584). Summed up:
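Transfect HepG2 with GAL4-UAS reporter units, dose compound, incubate 24 h, then measure viable cell number by XTT. Fit concentration response against DMSO baseline.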

A short description of assay [6]: Tanguay_ZF_120hpf_MORT_legacy: (Legacy) Oregon State University Tanguay Lab 120 Hour Post-fertilization zebrafish Assay for Mortality (AID 2283633).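 On AC50: fitted as increase in binary mortality versus DMSO negative control.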 Summed up:
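Mortality endpoint from a multiplexed whole-embryo zebrafish screen. Dechorionated wild-type embryos received compound at 6 hpf and remained under static exposure at 28C until 120 hpf, with death noted as a present/absent call.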

The nature of assay [7]: Tanguay_ZF_120hpf_YSE_legacy: (Legacy) Oregon State University Tanguay Lab 120 Hour Post-fertilization zebrafish Assay for Yolk Sac Edema (AID 2283634). The procedure, abridged: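 Readout: presence or absence of yolk sac edema at 120 hpf, fitted upward against DMSO controls. Exposure ran statically from 6 hpf in dechorionated embryos kept at 28C.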
Assay [8] in a line: Tanguay_ZF_120hpf_AXIS_legacy: (Legacy) Oregon State University Tanguay Lab 120 Hour Post-fertilization zebrafish Assay for Body Axis Malformation (AID 2283635). Summed up:
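Static 6–120 hpf chemical exposure of dechorionated wild-type 5D zebrafish, one per well at 28C; morphology endpoint scored binary at 120 hpf relative to DMSO control.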

A short description of assay [9]: Tanguay_ZF_120hpf_EYE_legacy: (Legacy) Oregon State University Tanguay Lab 120 Hour Post-fertilization zebrafish Assay for Eye Malformation (AID 2283636). Summed up:
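Read-out is binary presence or absence of eye malformation, scored by brightfield microscopy at 120 hpf. Single larvae were exposed from 6 hpf in embryo medium containing 0.64% DMSO, with DMSO as baseline.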

A short description of assay [10]: Tanguay_ZF_120hpf_SNOU_legacy: (Legacy) Oregon State University Tanguay Lab 120 Hour Post-fertilization zebrafish Assay for Snout Malformation (AID 2283637). Summed up: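 Snout malformation read as a yes/no call on brightfield images of 120 hpf larvae (Tropical 5D strain). Static exposure began at 6 hpf on dechorionated embryos in 0.64% DMSO, with gain of signal analysed versus DMSO controls.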

Assay [11] in a line: Tanguay_ZF_120hpf_JAW_legacy: (Legacy) Oregon State University Tanguay Lab 120 Hour Post-fertilization zebrafish Assay for Jaw Malformation (AID 2283638). Summed up: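 Static waterborne exposure of dechorionated wild-type (Tropical 5D) zebrafish from 6 to 120 hpf at 28C, 0.64% DMSO vehicle; 5uM trimethyltin chloride served as positive control. Jaw morphology recorded as binary at 120 hpf.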

Assay [12] can be described thus: Tanguay_ZF_120hpf_OTIC_legacy: (Legacy) Oregon State University Tanguay Lab 120 Hour Post-fertilization zebrafish Assay for Otic Vesicle Malformation (AID 2283639). Summed up: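 Embryos from 5D wild-type adults exposed in plates; DMSO 0.64% v/v final. Sealed, light-protected, 28C, static to 120 hpf. Otic vesicle malformation recorded as binary endpoint; gain-of-signal fitted vs DMSO.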

Assay [13] deals with Cellular tumor antigen p53 (Homo sapiens) (UniProt P04637). Briefly: TOX21_p53_BLA_p2_ratio: Tox21 HCT-116 p53 Agonism Beta-lactamase Assay, Ratio, Phase 2 (AID 2283592). Summed up: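 An inducible beta-lactamase reporter in HCT116 cells signals p53 pathway activation. After 16 h chemical exposure at 37C, cells load CCF4-AM substrate for 2 h at room temperature; activity is the cleaved/uncleaved emission ratio relative to DMSO.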
Chain of Cellular tumor antigen p53 (Homo sapiens) (P04637 whole entry, looked up): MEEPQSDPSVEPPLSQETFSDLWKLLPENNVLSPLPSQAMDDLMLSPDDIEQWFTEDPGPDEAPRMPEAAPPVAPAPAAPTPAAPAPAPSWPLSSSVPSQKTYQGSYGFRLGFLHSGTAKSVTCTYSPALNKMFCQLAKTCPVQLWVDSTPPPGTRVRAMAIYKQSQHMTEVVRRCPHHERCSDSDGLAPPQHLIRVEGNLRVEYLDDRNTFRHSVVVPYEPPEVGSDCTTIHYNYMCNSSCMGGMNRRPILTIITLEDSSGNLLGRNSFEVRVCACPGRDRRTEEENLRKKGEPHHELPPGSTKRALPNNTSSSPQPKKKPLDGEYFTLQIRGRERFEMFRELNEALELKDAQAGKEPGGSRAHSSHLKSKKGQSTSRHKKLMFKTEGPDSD

The target is the same in assay [14]. Briefly: TOX21_p53_BLA_p3_ratio: Tox21 HCT-116 p53 Agonism Beta-lactamase Assay, Ratio, Phase 3 (AID 2283596). Summed up: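 HCT116 p53-bla cells (4000/well) given compound in DMSO (217-fold dilution) after 5 h, incubated 16 h at 37C. CCF4-AM substrate 2 h at room temperature; 460/530 nm emission ratio, gain fitted against DMSO.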
Assay [15] has the same target. Put plainly: TOX21_p53_BLA_p5_ratio: Tox21 HCT-116 p53 Agonism Beta-lactamase Assay, Ratio, Phase 5 (AID 2283599). Summed up: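 Beta-lactamase reporter ratio (blue 460 nm over green 530 nm, 405 nm excitation) after 2 h CCF4-AM loading, in HCT-116 cells exposed 16 h at 37 C to compounds pinned at 217-fold dilution. Increases relative to DMSO baseline scored.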
Assay [16] can be described thus: TOX21_p53_BLA_p5_viability: Viability Assessment in the Tox21 HCT-116 p53 Agonism Beta-lactamase Assay, Phase 5 (AID 2283600). Summed up: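 Counter-readout for cytotoxicity: ATP-dependent luminescence from CellTiter-Glo, read in the beta-lactamase wells after 30 min at RT, following a 16 h compound exposure at 37C.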

Results filed as inconclusive are left out. Activity calls are given as the source filed them. How the source made its calls, unless noted: active means hit-call score of the fitted dose curve at least 0.9, where 1 is the maximum; inconclusive means response in the unintended direction; inactive means score below 0.9.

For `Cc1occc(=O)c1O`, the compound was classed as inactive in [1], in assay [2], in assay [3], in assay [4], in assay [5] and in [6]. Further, the outcome in assay [7], in assay [8], in assay [9], in assay [10], in assay [11] and in assay [12] was inactive.
For the compound `C/C=C/C=C/C(=O)O`, the AC50 in [1] is 0.171 µM (active). Besides, the call in assay [2], in assay [3], in assay [4], in [5], in [6] and in assay [9] was inactive. For the same compound, the result in assay [10] and in [11] was inactive.
For the compound `CC(=O)CC(c1ccccc1)c1c(O)c2ccccc2oc1=O` (stereo unspecified), the call in assay [1], in assay [2], in assay [3], in [4], in assay [5] and in [6] was inactive. The result in assay [8] and in [11] was inactive.
Take `O=C(O)c1cccnc1`: the outcome in assay [1], in assay [2], in assay [3], in [4], in [5] and in [6] was inactive. Besides, the outcome in assay [9], in assay [10], in assay [11] and in assay [12] was inactive.
Regarding `CCCCCCC(C=O)=Cc1ccccc1`, the result in [1], in assay [2], in assay [3], in assay [4], in assay [5] and in assay [6] was inactive. The compound was classed as inactive in assay [8], in assay [9], in assay [10], in assay [11] and in assay [12].
Regarding `CC(C)COC(=O)CCCCC(=O)OCC(C)C`, the compound was called inactive in assay [1], in assay [2], in assay [3], in [4], in [5] and in [6]. Besides, the compound was called inactive in [7], in [8], in [9], in [10], in assay [11] and in [12].
In the case of `NC1CCCCC1`, the outcome in assay [1], in assay [2], in [3], in assay [4], in assay [5] and in assay [6] was inactive. Besides, the compound was classed as inactive in [7], in [8], in [9], in assay [10], in [11] and in assay [12].
As to `CC(=O)O[C@]1(C(C)=O)CC[C@H]2[C@@H]3C=C(Cl)C4=CC(=O)[C@@H]5C[C@@H]5[C@]4(C)[C@H]3CC[C@@]21C`, the AC50 in [1] is 72.3 µM (active); in assay [2], 73.3 µM (active); in assay [4], 53.7 µM (active). In addition, the result in [3], in [5], in assay [6], in [7], in assay [9] and in [10] was inactive. In addition, the compound was called inactive in assay [11] and in assay [12].
For the compound `O=C1NC(=O)C(c2ccccc2)(c2ccccc2)N1`, the AC50 in assay [1] is 19.3 µM (active). Moreover, the compound was classed as inactive in [2], in assay [3], in assay [4], in [5], in assay [6] and in assay [8]. Besides, the outcome in assay [9], in assay [10], in [11] and in assay [12] was inactive.
Take `Cn1cnc2c1c(=O)[nH]c(=O)n2C`: the result in [1], in [2], in assay [3], in assay [4], in assay [5] and in assay [6] was inactive. Besides, the result in assay [8], in assay [9], in assay [10], in assay [11] and in assay [12] was inactive.
`Nc1nc(=S)c2[nH]cnc2[nH]1`: the outcome in assay [1], in assay [5], in assay [6], in [7], in [9] and in assay [10] was inactive. Besides, the result in assay [11] was inactive. In addition, the AC50 is 5.91 µM (active) in assay [2], 15.7 µM (active) in [3] and 32.9 µM (active) in assay [4].
On to `C=CCCCCCCCCCCCC`, for which the compound was classed as inactive in assay [1], in [2], in [3], in [4], in assay [5] and in [13]. Further, the outcome in [14], in assay [15], in assay [6], in assay [7], in assay [8] and in assay [9] was inactive. Besides, in assay [12], the compound was classed as inactive.
As to `O=C(Oc1ccccc1)c1cccc(C(=O)Oc2ccccc2)c1`, the call in [1], in assay [2], in assay [3], in assay [4], in [5] and in [6] was inactive. For the same compound, the call in assay [7], in assay [8], in [9], in assay [10], in assay [11] and in [12] was inactive.
As for `CC(=O)OCC(COC(C)=O)OC(C)=O`, the outcome in assay [1], in [2], in [3], in [4], in assay [5] and in [6] was inactive. Besides, the call in assay [9], in assay [10], in [11] and in assay [12] was inactive.
Regarding `Cc1cn([C@H]2C=C[C@@H](CO)O2)c(=O)[nH]c1=O`, the result in [1], in assay [2], in [3], in assay [4], in assay [5] and in [6] was inactive. Moreover, the outcome in assay [8], in assay [9], in assay [10], in assay [11] and in assay [12] was inactive.
As for `CN(C)CCCN(C)CCCN(C)C`, the compound was classed as inactive in assay [1], in [2], in assay [3], in [4], in assay [5] and in assay [13]. Further, the outcome in [14], in assay [16], in [6], in assay [9], in assay [10] and in [11] was inactive. Further, in assay [12], the result was inactive.
In the case of `O=Cc1ccccc1C=O`, the result in assay [1], in assay [2], in assay [3], in assay [4], in assay [5] and in [7] was inactive. The outcome in assay [9], in assay [10] and in assay [12] was inactive. In addition, the concentration at half-maximal activity (AC50) in assay [6] was 4.42 µM (active).

Broadly, the AC50 is the concentration at which the activity in the assay is half-maximal.

The values are drawn from PubChem BioAssay (EPA / NIEHS).
